The nature of assay [1]: AP1 Signaling Pathway (AID 357).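 Note: ME-180 reporter cells stimulated with EGF at its EC50 level; % is set by controls: 0 for no effect and ±100 for the full control effect.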 In a few lines:
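Read-out was the 460nm/530nm emission ratio (excitation 405nm) after CCF4 loading for 2.5 hours at room temperature. Cells carried an AP-1-driven beta-lactamase reporter, were stimulated with EC50 EGF plus compound for 5 hours, and AC50 values came from titrations.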

Assay [2] has as its target Glucocorticoid receptor (Homo sapiens) (UniProt P04150). Description: GR-GFP Redistribution (AID 450;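 active = compounds whose dose series gives a full or clear partial fitted curve of increased nuclear translocation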; note: potency is the fitted concentration of half-maximal effect). The settings on record: U2OS GR-GFP nuclear translocation, laser cytometry, 2 h.
The target in assay [3] is Cytochrome P450 1A2 (Homo sapiens) (UniProt P05177). Kind of assay: p450-cyp1a2 (AID 410; calls by dose curve; note: potency is the fitted concentration of half-maximal effect;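 for activity change, negative = inhibition: -100% = full effect of reference inhibitor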). The essentials:
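O-Demethylation of luciferin 6' methyl ether by human CYP1A2 is monitored as luciferase luminescence. Substrate sits at Km (100uM); enzyme is 20nM. Values are scaled to 57 uM furafylline as maximal inhibition.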

Assay [4] deals with Mitogen-activated protein kinase 10 (Mus musculus) (UniProt Q61831). Kind of assay: JNK3 AlphaScreen Assay (AID 530).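 For activity change, negative = inhibition: signal reports phosphorylation of biotinylated GST-cJun 1-79 at Ser73 with 10 µM ATP; % is set by controls: 0 for no effect and ±100 for the full control effect.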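 Note: kinase came from lysate of stimulated human HepG2 cells.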 Note: potency is the fitted concentration of half-maximal effect. The essentials: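 Phosphorylation of biotinylated GST-cJun(1-79) at Ser73 is measured by AlphaScreen proximity luminescence. Enzyme is JNK3 in HepG2 lysates activated with interleukin-1beta and tumor necrosis factor alpha; ATP is 10 uM final.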
(In Alpha technology, singlet oxygen from a donor bead excites a nearby acceptor bead.)

The nature of assay [5]: Cell Viability - BJ (AID 421; calls by dose curve;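 note: potency is the fitted concentration of half-maximal effect; cells exposed to compound for 40 hours at 37 °C before readout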). The settings on record: BJ fibroblast viability, qHTS. In a few lines:
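Cytotoxicity as drop in intracellular ATP (CellTiter-Glo, 20 min RT) after 40 hr compound exposure of BJ fibroblasts at 37 °C. Titrations scaled between DMSO and 100 uM tamoxifen, Hill-fitted for AC50.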
(qHTS replaces the single test concentration by a dilution series.)

Assay [6] in a line: Cell Viability - Jurkat (AID 426;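 active = dose-dependent loss of cell ATP signal giving a full or clear fitted curve, ranked by lower potency value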;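 note: potency is the fitted concentration of half-maximal effect; cells exposed to compound for 40 hours at 37 °C before ATP read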). The settings on record: qHTS. In a few lines: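 Cells of the human T-cell leukemia line Jurkat (E6-1) are seeded at 5000 per well, treated with compound across a concentration range for 40 hours at 37 °C, then lysed with CellTiter-Glo; luminescence reports ATP.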
A short description of assay [7]: Cell Viability - Hek293 (AID 427;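 active = compounds whose dose-response curve shows a full or clear partial loss of cell viability, called from curve shape rather than a numeric limit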;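 note: potency is the fitted concentration of half-maximal effect; cells exposed to compound for 40 hours at 37 °C before reading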). As to conditions: qHTS. In a few lines:
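Luminescent ATP content (CellTiter-Glo, 20 min at room temperature) was measured after a 40 hr, 37 °C compound exposure of HEK293 cells. AC50 values came from Hill-equation fits of qHTS concentration-response data normalized to DMSO and 100 uM tamoxifen.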

The nature of assay [8]: Cell Viability - HepG2 (AID 433; calls by dose curve;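 note: potency is the fitted concentration of half-maximal effect; potency for ATP loss meaning cytotoxicity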). The settings on record: qHTS. The essentials:
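ATP luminescence (CellTiter-Glo) after 40 h compound exposure, 37 °C, HepG2, 1500 cells/well, complete medium. Normalized: DMSO = basal, 100 uM tamoxifen = 100% inhibition. AC50 via standard Hill equation.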

A short description of assay [9]: Cell Viability - MRC5 (AID 434; calls by dose curve;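 note: potency is the fitted concentration of half-maximal effect; potency reflects cytotoxicity seen as loss of intracellular ATP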). The settings on record: MRC5 lung fibroblast viability, qHTS. In a few lines: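 Decrease in intracellular ATP, quantified by luciferase light output, reflects compound toxicity toward MRC5 cells exposed for 40 hr in complete culture medium. Concentration-response curves, scaled between DMSO and 100 uM tamoxifen, gave AC50 values.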

A short description of assay [10]: Cell Viability - SK-N-SH (AID 435; calls by dose curve; note: potency is the fitted concentration of half-maximal effect). The settings on record: SK-N-SH neuroblastoma cell viability qHTS. The essentials:
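CellTiter-Glo ATP luminescence, 20 min RT read; cells pre-plated 5 hr, compound 40 hr at 37 °C, 1500 cells/well, complete medium. Normalized DMSO = 0, 100 uM tamoxifen = 100% inhibition; Hill-fit AC50.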

A short description of assay [11]: Cell Viability - N2a (AID 540; active = well fitted curve in the direction sought with a large enough effect; an effect the other way counts as inactive or inconclusive; note: nearly all actives have a fitted effect of over 45% in size; note: potency is the fitted concentration of half-maximal effect;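 for activity change, negative = cytotoxicity: plate controls were DMSO alone for no effect and tamoxifen control for full effect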). The essentials: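 Cytotoxicity was scored as loss of cellular ATP in N2a cells, a mouse neuroblastoma line. Compounds are applied in a qHTS concentration series for 40 hr at 37 °C.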
A short description of assay [12]: Cell Viability - NIH 3T3 (AID 541; active = well fitted curve in the direction sought with a large enough effect; an effect the other way counts as inactive or inconclusive; note: nearly all actives have a fitted effect of over 25% in size; note: potency is the fitted concentration of half-maximal effect;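 for activity change, negative = cytotoxicity: plate controls were DMSO alone for no effect and tamoxifen positive control for full effect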). The settings on record: NIH 3T3 cell viability, qHTS; activity change, negative = cytotoxicity: at 92.2 µM (top of the series). The essentials: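 Cells seeded at 1000/well, rested 5 hr at 37 °C, then dosed and incubated 40 hr at 37 °C. CellTiter-Glo added, 20 min room temperature, luminescence read. AC50 by Hill fit.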
Assay [13] can be described thus: Cell Viability - HUV-EC-C (AID 542; active = well fitted curve in the direction sought with a large enough effect; an effect the other way counts as inactive or inconclusive; note: % is set by controls: 0 for no effect and ±100 for the full control effect; nearly all actives have a fitted effect of over 35% in size). In a few lines: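 Cells were seeded at 1000 per well and incubated 5 hr at 37 °C before compound addition. After 40 hr at 37 °C, CellTiter-Glo reagent was added for 20 min and luminescence read. AC50 values came from Hill-equation modelling.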
Assay [14] in a line: Cell Viability - H-4-II-E (AID 543; active = well fitted curve in the direction sought with a large enough effect; an effect the other way counts as inactive or inconclusive; note: nearly all actives have a fitted effect of over 35% in size; note: potency is the fitted concentration of half-maximal effect). The essentials: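 Cells seeded at 1500 per well and rested 5 hr; compounds added; 40 hr incubation at 37 °C; CellTiter-Glo added, 20 min at room temperature; luminescence read. Hill-equation fits gave AC50.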
Assay [15] is described as follows: Cell Viability - SH-SY5Y (AID 544; active = well fitted curve in the direction sought with a large enough effect; an effect the other way counts as inactive or inconclusive;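 note: 0% = DMSO alone and -100% = 100 µM tamoxifen; nearly all actives have a fitted effect of over 55% in size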). The settings on record: SH-SY5Y neuroblastoma cell viability; viability change, negative = cytotoxic: at 92.2 µM (top of the series). The essentials: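 Cells were plated at 1500 per well and allowed 5 hr at 37 °C. Compounds were added across a concentration range and incubated 40 hr at 37 °C. CellTiter-Glo was added for 20 min at room temperature before luminescence reading.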

A short description of assay [16]: Cell Viability - Renal Proximal Tubule (AID 545; active = well fitted curve in the direction sought with a large enough effect; an effect the other way counts as inactive or inconclusive;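 note: 0% = DMSO only and -100% = 100 µM tamoxifen; nearly all actives have a fitted effect of over 40% in size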). In a few lines: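 Rat kidney proximal tubule cells, freshly isolated; 1000 cells/well, 5 hr settle, compound 40 hr 37 °C. CellTiter-Glo 20 min RT, luminescence read. AC50 by standard Hill fit.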
The nature of assay [17]: NFAT Signaling Pathway (AID 444).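 Note: carbachol stimulus at about its EC50 of 1 µM final; % is set by controls: 0 for no effect and ±100 for the full control effect.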 As to conditions: Jurkat NFAT-bla M1, carbachol, beta-lactamase ratio, 5 h; at 17.2 µM (top of the series) unless noted. In a few lines: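 Jurkat cells carrying an NFAT-driven β-lactamase reporter and co-transfected muscarinic M1 receptor were treated with compound plus carbachol (1 uM final, an EC50 level) for 5 h at 37 °C. CCF4 loading followed for 1 h at RT; 460/530 nm ratio gave %activity.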

Structures are written as SMILES. Values joined by “and” are separate entries in the source; they are usually repeats but may differ in a detail not shown here. Equal values may be shown once. Unmarked numbers belong to inactive results. Inconclusive results are not listed. Active and inactive are the calls of the source. Unless noted, calls come from the whole dose curve; as a rule, active = well fitted curve in either direction with a large enough effect (not every such curve was filed as active); inconclusive = small, poorly fitted or top-dose-only effect, or another doubt; inactive = flat fitted curve, though single readings scatter.

Glucocorticoid receptor (Homo sapiens), sequence (P04150 whole entry, looked up): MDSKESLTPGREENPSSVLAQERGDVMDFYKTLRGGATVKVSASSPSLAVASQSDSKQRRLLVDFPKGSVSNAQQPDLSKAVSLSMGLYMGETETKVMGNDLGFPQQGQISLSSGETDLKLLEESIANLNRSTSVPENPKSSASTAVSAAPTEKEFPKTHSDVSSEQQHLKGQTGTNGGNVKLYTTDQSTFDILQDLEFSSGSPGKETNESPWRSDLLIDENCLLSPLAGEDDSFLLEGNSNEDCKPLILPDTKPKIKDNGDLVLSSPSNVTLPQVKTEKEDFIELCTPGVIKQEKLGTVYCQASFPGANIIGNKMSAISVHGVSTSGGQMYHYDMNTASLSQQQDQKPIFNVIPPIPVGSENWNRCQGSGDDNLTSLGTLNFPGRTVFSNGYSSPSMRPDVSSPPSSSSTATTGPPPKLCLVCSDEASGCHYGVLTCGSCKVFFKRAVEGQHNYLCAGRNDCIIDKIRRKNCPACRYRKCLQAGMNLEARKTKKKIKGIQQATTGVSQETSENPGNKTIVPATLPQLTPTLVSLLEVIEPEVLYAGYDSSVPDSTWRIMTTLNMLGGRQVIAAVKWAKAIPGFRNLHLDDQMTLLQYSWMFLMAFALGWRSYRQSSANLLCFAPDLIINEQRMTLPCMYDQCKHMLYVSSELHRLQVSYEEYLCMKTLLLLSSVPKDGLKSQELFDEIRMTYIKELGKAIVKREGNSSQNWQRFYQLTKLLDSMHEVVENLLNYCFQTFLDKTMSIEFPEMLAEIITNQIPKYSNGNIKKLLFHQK
Cytochrome P450 1A2 (Homo sapiens), sequence (P05177 whole entry, looked up): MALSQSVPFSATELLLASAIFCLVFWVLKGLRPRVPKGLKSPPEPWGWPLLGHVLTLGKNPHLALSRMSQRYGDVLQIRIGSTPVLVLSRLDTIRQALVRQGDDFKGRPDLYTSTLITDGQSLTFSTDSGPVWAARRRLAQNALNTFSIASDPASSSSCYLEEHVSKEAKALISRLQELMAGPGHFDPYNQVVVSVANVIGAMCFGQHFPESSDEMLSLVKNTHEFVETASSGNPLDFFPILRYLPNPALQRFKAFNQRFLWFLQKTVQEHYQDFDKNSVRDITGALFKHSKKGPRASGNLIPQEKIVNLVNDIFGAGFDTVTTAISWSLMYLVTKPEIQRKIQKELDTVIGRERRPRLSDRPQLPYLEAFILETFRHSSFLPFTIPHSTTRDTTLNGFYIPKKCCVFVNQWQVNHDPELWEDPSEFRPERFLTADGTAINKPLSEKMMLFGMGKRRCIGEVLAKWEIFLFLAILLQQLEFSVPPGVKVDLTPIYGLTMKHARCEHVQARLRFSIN

With `O=c1[nH]c(=O)n([C@H]2C[C@H](O)[C@@H](CO)O2)cc1F`, the outcome in assay [1] was inactive. For the same compound, the Potency in assay [2] was more than 20.6 µM.

For the compound `CCOC(=O)Nc1ccc2c(c1)N(C(=O)CCN1CCOCC1)c1ccccc1S2`, the Potency result in assay [3] and in assay [4] was “inactive” each time.

Consider `C/C=C/c1ccc(O)c(OC)c1`, for which the Potency in assay [5], in assay [6], in [7], in assay [8], in assay [9] and in [10] was more than 92 µM each time. The Potency result in [4], in assay [11] and in assay [14] was “inactive” throughout. Besides, the activity change, negative = cytotoxicity in assay [12] was -17%. The result in assay [13] and in [16] was inactive. Moreover, in assay [15], the viability change, negative = cytotoxic was 1.26%.

As to `COc1cc([C@H]2Oc3cc([C@H]4Oc5cc(O)cc(O)c5C(=O)[C@@H]4O)ccc3O[C@@H]2CO)ccc1O`, the Potency in [5] was more than 92 µM; in [7], more than 92 µM; in [8] it was more than 92 µM; in assay [9] it was more than 92 µM; in assay [10], more than 92 µM; in [12], 31.6 µM (active). In addition, the Potency in assay [14] was 31.6 µM (active). Moreover, the Potency entry in assay [11] was “inactive”. In addition, the result in assay [13] was inactive. The viability change, negative = cytotoxic in assay [15] was -84.4% (active).

Turning to `COc1cc(C)nc(-n2nc(C)cc2OC)n1`, the compound was classed as inactive in assay [1]. In addition, the activity change, negative = inhibition in assay [17] was -6.98%. The Potency in assay [2] is more than 20.6 µM. In addition, the Potency result in assay [4] is “inactive”.

For the compound `CC(C)(C)NCC(O)COc1cccc2c1C[C@H](O)[C@H](O)C2` (stereo partly drawn), the compound was classed as inactive in assay [1]. The activity change, negative = inhibition in assay [17] is 1.44%. Besides, in [2], the Potency is more than 20.6 µM.

For `O=C(c1ccc(F)cc1)C1CCN(CCn2c(=S)[nH]c3ccccc3c2=O)CC1`, the Potency is 15.8 µM (active) in assay [3] and more than 46 µM in assay [2]. In assay [4], the Potency result was “inactive”.

As for `Cl/C(=C\n1cncn1)c1ccc(Cl)cc1Cl`, the Potency in [3] was 0.0631 µM (active); in [2], more than 46 µM.

As for `C[N+]12CCC(CC1)C(OC(=O)C(O)(c1ccccc1)c1ccccc1)C2` (stereo not drawn), the result in assay [1] was inactive. Moreover, the activity change, negative = inhibition in assay [17] was -83.7% (active). The Potency in [2] is more than 20.6 µM.

As to `CNCCc1ccccn1`, the Potency entry in assay [3] and in assay [4] was “inactive” in each case. In addition, in assay [17], the activity change, negative = inhibition is -6.53%. The Potency in [2] is more than 20.6 µM.

On to `CC(=O)OC[C@H]1O[C@@H](n2ncc(=O)[nH]c2=O)[C@H](OC(C)=O)[C@@H]1OC(C)=O`, for which the compound was classed as inactive in assay [1]. Further, in assay [17], the activity change, negative = inhibition was -22.9%. In assay [2], the Potency was more than 20.6 µM.

Consider `C=C[C@H]1CN2CC[C@H]1C[C@@H]2[C@@H](O)c1ccnc2ccc(OC)cc12`, for which the Potency in [5], in [7], in [8], in assay [9] and in [10] was more than 92 µM throughout. Moreover, the Potency result in assay [4], in assay [11] and in assay [14] was “inactive” each time. Besides, the compound was classed as inactive in assay [13] and in assay [16]. For the same compound, the viability change, negative = cytotoxic in assay [15] is -25.7%.

Regarding `COc1ccccc1N1CCN(CCCCNC(=O)c2ccc(-c3ccc(C(C)=O)cc3)cc2)CC1`, the Potency in [3] is 25.1 µM (active); in [2], more than 46 µM.

`CN=C(N)NCCC[C@H](N)C(=O)O`: in [1], the result was inactive. Further, the activity change, negative = inhibition in [17] was -7.03% [at 38 µM]. In addition, in assay [4], the Potency entry is “inactive”.

With `CNCCCCOc1ccccc1Cc1ccccc1`, the Potency in assay [2] was more than 46 µM. The Potency result in assay [4] is “inactive”.

For the compound `COc1cc(NS(=O)(=O)c2ccc(N)cc2)ncn1`, in assay [1], the outcome was inactive. Moreover, the activity change, negative = inhibition in assay [17] is -5.57% and -24.6% and -2.19%. In assay [2], the Potency was more than 20.6 µM. In addition, the Potency entry in [4] was “inactive”.

On to `O=C1C(=O)c2ccccc2C(O)=C1C1CCC(c2ccc(Cl)cc2)CC1` (stereo not drawn), for which the outcome in [1] was inactive. Also, the activity change, negative = inhibition in assay [17] was -25%. Moreover, the Potency result in [4] was “inactive”.

In the case of `Oc1ccc(Cl)cc1Cc1cc(Cl)ccc1O`, the results for the Potency in assay [7], in [8] and in assay [11] were 37.4 µM (active), 40.6 µM (active) and 31.6 µM (active), respectively. Also, in assay [4], the Potency result is “inactive”. Further, the activity change, negative = cytotoxicity in [12] was -84.9% (active). Moreover, the viability change, negative = cytotoxic in assay [15] is -85.8% (active).

In the case of `CCOc1ccccc1C(N)=O`, the Potency in [5], in [6], in assay [7], in [8], in assay [9] and in assay [10] was more than 92 µM in each case. Besides, the Potency result in assay [4], in [11] and in [14] was “inactive” each time. For the same compound, the activity change, negative = cytotoxicity in assay [12] was 2.98%. Further, the call in assay [13] and in [16] was inactive. In addition, the viability change, negative = cytotoxic in assay [15] is -2.76%.

In the case of `CCCCN1C[C@H](O)[C@@H](O)[C@H](O)[C@H]1CO`, the result in assay [1] was inactive. Besides, the activity change, negative = inhibition in assay [17] was 14.7%. Moreover, the Potency in assay [2] is more than 20.6 µM.

With `CN1CCc2cccc3c2[C@H]1Cc1ccc(O)c(O)c1-3`, the figures for the Potency in [2] and in [4] were more than 46 µM and 6.31 µM (active), respectively.

The record behind these values is PubChem BioAssay (NCATS).
